The list is not random: actives were taken first. Their share in the collection is about 2.3%.
Tau fibril ThT: inhibitors of human tau fibril formation, thioflavin T binding. P10636. recombinant tau K18 P301L, heparin-induced fibrillization, ThT fluorescence. Potency, µM (titrated, usually from 57.4 µM), for inactives: at the highest dose activity, negative = inhibition, usual class: inhibitors. 2.1% of 270,000 active. AID 1460; also: potency is read from the fitted curve at half-maximal effect; nearly all actives have a fitted effect of over 55% in size
Target sequence (P10636 561-689 P618L limits assumed): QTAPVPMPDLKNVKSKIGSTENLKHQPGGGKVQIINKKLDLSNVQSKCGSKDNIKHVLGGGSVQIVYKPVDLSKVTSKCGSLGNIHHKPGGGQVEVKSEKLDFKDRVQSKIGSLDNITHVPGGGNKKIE
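ThT emission at 510 nm, taken 1 hr after adding 30 uM dye, quantifies aggregates formed when 20 uM heparin acts on human tau K18 P301L for 6 hr at 37 C.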
Tau fluor cs: counter-screen for tau fibril formation inhibitors; Potency, µM (titrated, usually from 57.7 µM), inactives show top-dose activity change, negative = decrease; 0.93% of 280,000 active; tau K18 P301L Alexa594 fluorescence, heparin fibrillization; also: potency is read from the fitted curve at half-maximal effect; nearly all actives have a fitted effect of over 55% in size
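Human tau K18 P301L (15 uM unlabeled, 0.24 uM Alexa 594-labeled) in 100 mM sodium acetate pH 7 with 20 uM heparin, 6 hr at 37 C. ThT 30 uM added, 1 hr ambient; Alexa 594 FP and total fluorescence read at 555/632 nm.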
USP1 inh: USP1/UAF1 (human) deubiquitinase inhibition; O94782; 0.23% of 390,000 active; recombinant USP1/UAF1, Ub-Rhodamine cleavage fluorescence; Potency, µM (doses to about 57.1 µM), inactives show at the top dose activity change, negative = inhibition, usual class: inhibitors; also: potency is read from the fitted curve at half-maximal effect; nearly all actives have a fitted effect of over 60% in size
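USP1/UAF1 complex (1 nM) preincubated 15 min at room temperature with compound, then Ub-Rho substrate (150 nM final) added. Kinetic fluorescence at 480/540 nm over 6 reads at 60 s intervals; 50 mM HEPES pH 7.8, 0.5 mM EDTA, 0.1 mg/ml BSA, 1 mM TCEP, 0.01% Tween-20.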
Tau fibril FP: tau fibrillization inhibition (FP) | P10636 | K18 P301L tau heparin fibrillization, Alexa594 FP, 6 h | Potency, µM (top dose mostly 57.7 µM), inactives show at the top dose activity, negative = inhibition, usual class: inhibitors | 0.39% of 280,000 active; also: potency is read from the fitted curve at half-maximal effect; nearly all actives have a fitted effect of over 55% in size
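FP of Alexa 594-tau after heparin (20 uM) induction. Substrate: human K18 P301L, 15 uM unlabeled, 0.24 uM labeled. Buffer 100 mM sodium acetate pH 7. 6 hr, 37 C.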
Coupling enz: inhibits coupling enzyme system, counter-screen for aldolase hits; activity change, negative = inhibition, % at 58.2 µM, hits read low; coupling enzyme system counterscreen, AmpLite Red fluorescence; AID 2472; 0.67% of 290,000 active; in the data active = activity change below about -30%
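Counterscreen of the coupled detection system alone, without aldolase: glyceraldehyde-3-phosphate coupling enzymes plus AmpLite Red readout. Compounds at 57.5 uM final, 10 min RT preincubation, 20 min RT reaction, fluorescence 525/598 nm.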
Starred values were filed as active, the others as inactive; u = inconclusive; x = no result given; [ ] = another dose, or the depositor's remark. Unless noted, calls follow the shape of the dose curve; as a rule, active = well fitted curve in the direction sought with a large enough effect; inconclusive = small, poorly fitted or top-dose-only effect, or another doubt; inactive = no such curve, though single readings can be large; an effect the other way counts as inactive or inconclusive. % is scaled to controls: 0 for no effect and ±100 for the full control effect.

SMILES | Tau fibril ThT | Tau fluor cs | USP1 inh | Tau fibril FP | Coupling enz
Cc1[nH][nH]c(=O)c1C(c1ccc(-c2ccc(F)cc2)o1)c1c(C)[nH][nH]c1=O | 7.94µM* | -22.4% | u | u | -36.8*
CCN(CC(=O)NCc1ccc(F)cc1)C(=O)/C=C/c1ccco1 | -8.4% | -6.5% | -14.0% | 1.3% | -39.6*
COc1ccc(Nc2oc(COc3ccc(Cl)cc3)nc2C#N)cc1 | u | 20µM*[quencher] | -15.7% | 10.6% | 1.4
CSc1cc(-c2ccncc2)nc(-c2ccc(Cl)cc2)c1 | x | x | 9.1% | x | -0.6
O=C(Nc1cccc(-c2csc(Nc3ccc(Cl)cc3)n2)c1)c1ccccc1 | 14.1µM* | 14.1µM*[quencher] | u | -11.9% | -0.6
CCc1cc(-c2n[nH]c(C)c2-c2ccc3c(c2)OCCO3)c(O)cc1O | u | 10µM*[quencher] | x | 14.4% | -2.2
COc1ccc2nc3sc(C(=O)NCc4cccs4)c(N)c3cc2c1 | 15.8µM* | u | x | -1.3% | -2.9
COc1ccc2oc(=O)c(C(=O)NCCc3c(C)[nH]c4c(Cl)cccc34)cc2c1 | u | -29.2% | u | -6.1% | x
NNC(=S)Nc1ccc(S(=O)(=O)N2CCCCC2)cc1 | -9.7% | 15.8µM*[quencher] | -8.4% | 14.0% | -2.3
C=CC[n+]1c(-c2ccc(Cl)cc2Cl)csc1Nc1ccc(NC(C)=O)cc1 | u | 25.1µM*[quencher] | -18.0% | u | 0.2
CCOC(=O)C1=C([Si](C)(C)C)c2ccccc2N(S(=O)(=O)C(F)(F)F)C1C(=O)OCC (centres undefined) | u | -13.4% | x | 4.6% | -4.5
Cc1ccc(-c2cc(-c3ccco3)c3c(N)c(C(=O)NN)oc3n2)cc1 | 10µM* | u | -7.5% | -1.8% | -1.5
CC(=O)c1ccc(NC(=O)CN2C(=O)CCc3ccccc32)cc1 | u | -23.0% | 6.3% | -1.1% | x
Cc1c(C(=O)N(C)C)sc2c1c(=O)n(-c1ccc(F)cc1)c(=O)n2Cc1ccccc1C#N | -2.2% | -4.0% | -31.2% | -6.7% | x
CC1CCCC(C)N1C(=O)Cn1cc(/C=C2/C(=O)Nc3ccccc32)c2ccccc21 (centres undefined) | 14.1µM* | u | -21.4% | 13.7% | -4.6
COc1ccc(/C=N/Nc2nc3ccccc3o2)cc1O | u | u | -13.8% | u | -5.2
CC(C)c1ccc(C2NC(=O)c3c(sc4c3CCN(C)C4)N2)cc1 (centres undefined) | u | -8.3% | u | -6.6% | x
O=C(O)c1cc(O)c2c(c1)C(=O)c1cc(O)cc(O)c1C2=O | 7.08µM* | u | u | -6.1% | -4.1
Cc1[nH][nH]c(=O)c1N=Nc1ccc(Cl)cc1 | 8.91µM* | -15.4% | -19.1% | 0.0% | -0.5
O=c1c(/C=N/Nc2ccccc2)c(Sc2nnnn2-c2ccccc2)nc2ccccn12 | u | u | 3.16µM* | u | -2.1
CCN1CCOC(=O)C1CC(=O)Nc1cccc(OC)c1 (centres undefined) | u | -5.7% | -2.7% | -3.4% | x
NC(C(=O)O)c1cc(O)cc(O)c1 (centres undefined) | 4.9% | -4.0% | x | 7.7% | x
O=C(Nc1ccc(Cl)c(-c2nc3ccccc3[nH]2)c1)c1ccc2c(c1)OCO2 | u | u | u | 17.8µM* | -3.3
COc1ccc(-c2csc(Nc3ccc(S(=O)(=O)Nc4cc(C)on4)cc3)n2)cc1C | 12.6µM* | u | u | 13.0% | -3.3
CC(=O)c1c(C)[nH]c(C(=O)OCC(=O)Nc2ccc3c(c2)OCCO3)c1C | x | x | -16.3% | x | x
SMILES | Tau fibril ThT | Tau fluor cs | USP1 inh | Tau fibril FP | Coupling enz
O=C(N/N=C1\CCc2ccccc21)c1ccccc1O | u | -12.9% | -13.9% | -8.6% | 0.1
Cc1oc(-c2cccc(Cl)c2)nc1CS(=O)(=O)CC(=O)NCc1ccccc1Cl | 0.9% | -6.9% | -5.5% | -0.7% | x
Cc1ccc(-c2nc3sc(CCNC(=O)c4ccco4)c(C)n3n2)cc1 | u | -15.5% | u | -8.7% | x
COc1ccc(/C=N/NC(=O)c2nn(-c3ccccc3)c(=O)c3c(N)scc23)cc1 | 14.1µM* | u | u | u | -59.5*
COc1ccc(OCC(=O)Nc2cccc(-c3nc4ccccc4[nH]3)c2)cc1 | u | 20µM*[quencher] | -13.1% | u | -2.0
COc1ccc(/C=N/NC(=O)c2nn(-c3ccc(Cl)cc3)c(=O)c3c(N)scc23)cc1 | 10µM* | u | u | u | -26.0
CCOC(=O)C(NC(C)=O)(N1CCc2ccccc2C1)C(F)(F)F (centres undefined) | 25.1µM* | -15.3% | -13.9% | u | 2.5
COc1ccc(NC2=C(c3ccc(OC)cc3)C(=O)c3ccccc32)cc1 | u | u | -18.7% | u | 0.2
COc1cc(/C=C/C(O)=C/C(=O)/C=C/c2ccc(O)cc2)ccc1O | x | x | 28.2µM* | x | x
COCCNC(=O)c1c(N)sc2c1CCCC2 | 28.2µM* | -24.2% | x | u | -9.4
O=C(Nc1ccc(-c2csc(Nc3ccc(Cl)cc3)n2)cc1)c1cc([N+](=O)[O-])cc(C(F)(F)F)c1 | u | 7.08µM*[quencher] | u | u | -0.7
CCOc1ccc(Nc2nc(C)c(NC(=O)c3cccc(F)c3)c(Nc3ccc(OCC)cc3)n2)cc1 | u | 7.94µM*[quencher] | u | 10.4% | x
O[C@@H]1COC2[C@@H](O)CO[C@@H]21 (some centres undefined) | x | x | x | x | 0.1
COc1ccc(C)cc1NC(=O)Nc1cccc(-c2noc(C)n2)c1 | u | u | u | -2.7% | x
N#Cc1ccc(C(=O)Nc2ccc(N3CCN(C(=O)c4ccco4)CC3)cc2)c(F)c1 | 1µM* | -16.8% | -8.7% | -0.5% | -0.2
Cc1ccc(NC(=O)Nc2ccc3snnc3c2)cc1C | 3.5% | u | -26.7% | u | x
CCC/C=C(\CCC)C(NC(=O)c1ccccc1)c1ccccc1 (centres undefined) | -5.6% | -10.9% | x | -2.8% | 7.7
N#CCSc1nc(Nc2ccc3c(c2)OCO3)c2ccccc2n1 | -17.0% | u | -1.7% | 2.5% | 0.1
O=C(O)Cc1nn(Cc2ccc(Br)cc2F)c(=O)c2ccccc12 | -3.2% | -5.4% | x | -3.4% | 10.7
Cc1[nH]c2ccccc2c1C1=NNC(=Nc2ccc(F)cc2)SC1 | 14.1µM* | 11.2µM*[quencher] | -10.1% | u | 1.0
CC(=O)C1CCC2C3CCC4CC(=O)CCC4(C)C3C(C)(O)CC12C (centres undefined) | x | x | -4.1% | x | x
Cc1nc2nc(NCc3ccc(Cl)cc3)[nH]n2c(=O)c1Cc1ccccc1 | 11.7% | 4.3% | -14.4% | 1.0% | x
Cc1ccccc1OCCSc1nc2ccccc2n1CCC(=O)O | x | x | -11.7% | x | -1.5
Oc1cccc(Nc2nc(-c3ccccc3)nc3ccccc23)c1 | -10.0% | 7.08µM*[quencher] | -14.1% | 14.1µM* | 0.4
C=C1CCN(C(CC(C)C)C(=O)Nc2nc3ccc(Cl)cc3s2)S(=O)(=O)c2ccccc21 (centres undefined) | x | x | x | x | 0.1

Screening results deposited in PubChem BioAssay by National Center for Advancing Translational Sciences (NCATS).
